Hit rate of the full screen: of about 320,000 compounds, about 240 (0.075%) were called active.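 Rule for the calls: active = inhibition at or above 25%, using the most active replicate where run in duplicate; inactive = inhibition below 25%.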 Shown is part of a subset that was picked to be rich in actives.
biological target: Serine/threonine-protein kinase 33 (Homo sapiens) (UniProt Q9BYT3); test: inhibitors of purified STK33 kinase, primary screen, biochemical, ADP-Glo luminescence, homogeneous, cell-free (AID 2661); details: purified STK33, MBP phosphorylation, at 10 µM, stronger effect = higher value
Sequence (Q9BYT3 whole entry, looked up): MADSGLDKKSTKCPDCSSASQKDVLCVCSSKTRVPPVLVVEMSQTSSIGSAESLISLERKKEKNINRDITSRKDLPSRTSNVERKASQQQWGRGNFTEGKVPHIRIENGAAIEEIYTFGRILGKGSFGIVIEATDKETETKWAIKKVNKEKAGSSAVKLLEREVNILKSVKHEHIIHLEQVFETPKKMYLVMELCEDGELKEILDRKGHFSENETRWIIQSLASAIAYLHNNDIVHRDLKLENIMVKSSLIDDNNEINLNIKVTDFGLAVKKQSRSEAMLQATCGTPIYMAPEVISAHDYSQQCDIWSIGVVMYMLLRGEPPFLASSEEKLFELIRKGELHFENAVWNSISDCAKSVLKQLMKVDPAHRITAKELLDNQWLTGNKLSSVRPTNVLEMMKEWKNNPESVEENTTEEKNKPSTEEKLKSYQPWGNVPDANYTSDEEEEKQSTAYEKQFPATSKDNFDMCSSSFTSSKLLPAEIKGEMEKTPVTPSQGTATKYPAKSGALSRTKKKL

| SMILES | inhibition |
| --- | --- |
| CCn1c(/C=C/c2ccc([N+](=O)[O-])o2)nc2ccccc2c1=O | 84.6% (active) |
| Cc1cccc(C(=O)OCC(=O)NC(C)C2CC3CCC2C3)c1O (stereo not given) | -0.0496% (inactive) |
| Cn1nnnc1SCC(=O)Nc1sccc1C(N)=O | 0.459% (inactive) |
| N=c1c2c(-c3ccccc3)c(-c3ccccc3)oc2ncn1Cc1ccco1 | 29.3% (active) |
| COc1ccc(OC)c(NC(=O)COC(=O)Cc2ccsc2)c1 | 0.647% (inactive) |
| CCOC(=O)[C@@H]1[C@H]2COc3ccc(Br)cc3[C@H]2N2C(=O)N(c3ccc(C)cc3)C(=O)[C@@]12C | -0.0883% (inactive) |
| O=C(Nc1ccccc1-c1ccccc1)c1cccs1 | 4.17% (inactive) |
| CC(C)(C)OC(=O)C[C@H]1C/C=C\C[C@@H](CC(=O)N[C@H](CO)Cc2ccccc2)C(=O)NC[C@@H](c2ccccc2)OC1=O | -0.103% (inactive) |
| CC1Cc2ccccc2N1S(=O)(=O)c1cccc(C(=O)OCC(=O)N2CCOCC2)c1 (stereo not given) | -1.13% (inactive) |
| C=CC[C@@H](CC(=O)N[C@H](CO)Cc1ccccc1)C(=O)N[C@@H](COC(=O)[C@@H](CC=C)Cc1ccc(F)cc1)Cc1c[nH]c2ccccc12 | -0.564% (inactive) |
| COc1ccc(Cl)cc1NC(=O)COC(=O)c1ccc(Br)o1 | -0.284% (inactive) |
| CCCc1cc(=O)[nH]c(SCC(=O)Nc2ccc(S(=O)(=O)N3CCCC3)cc2)n1 | -1.05% (inactive) |
| CC(OC(=O)c1c(F)cccc1F)C(=O)NCCC1=CCCCC1 (stereo not given) | -0.382% (inactive) |
| Fc1ccccc1-c1cc2cc3c(cc2cn1)OCO3 | 1.15% (inactive) |
| O=C(Nc1nnc(-c2ccccc2)o1)c1cccc(S(=O)(=O)N2CCOCC2)c1 | -0.807% (inactive) |
| O=C(CSc1nc2ccccc2c(=O)n1-c1ccccc1F)N1CCOCC1 | -0.216% (inactive) |
| Cn1c(N)c(C(=O)COC(=O)c2cccc(S(=O)(=O)N3CCOCC3)c2)c(=O)n(C)c1=O | -0.402% (inactive) |
| COc1ccc(CCNC(=O)COC(=O)c2cnc(Cl)c(Cl)c2)cc1 | 0.375% (inactive) |
| O=C(NNC(=O)c1ccc(Cl)nc1)c1ccc(Br)cc1 | -0.906% (inactive) |
| CCn1c(=O)c([N+](=O)[O-])c(NCc2ccc3c(c2)OCO3)c2ccccc21 | 2.57% (inactive) |
| COc1ccc(N=Cc2c(O)[nH]c3ccccc23)cc1OC | 52.5% (active) |
| COc1ccc(CNc2nc(NCc3ccc(OC)cc3)c3ncn(C4CCCC4)c3n2)cc1 | -0.00506% (inactive) |

| SMILES | inhibition |
| --- | --- |
| C[C@H](CO)N1C[C@H](C)[C@@H](CN(C)S(=O)(=O)c2ccc(F)cc2)Oc2ccc(NC(=O)CCC(F)(F)F)cc2C1=O | -3.43% (inactive) |
| C=CC[C@@H](CC(=O)N[C@@H](CO)Cc1ccccc1)C(=O)N[C@H](COC(=O)[C@H](CC=C)CC(=O)OC(C)(C)C)Cc1ccccc1 | -0.409% (inactive) |
| Cc1ccccc1NC(=O)CSC(=O)c1ccccc1 | -0.158% (inactive) |
| CC(C)NC(=O)Nc1cccc2c1O[C@H](CN(C)S(=O)(=O)c1cccs1)[C@@H](C)CN([C@H](C)CO)C2=O | -0.082% (inactive) |
| COc1ccc(C2(c3ccc(OC)cc3)NC(=O)N(CC(=O)Nc3cc(C)on3)C2=O)cc1 | -0.176% (inactive) |
| Cn1cccc1C(=O)OCC(=O)NCCc1ccccc1 | -0.939% (inactive) |
| O=C(NCc1ccc2c(c1)OCO2)c1cc([N+](=O)[O-])ccc1N1CCOCC1 | 0.302% (inactive) |
| COc1ccc(-c2c(C#Cc3ccsc3)c3cc(-c4ccc(CN5CCOCC5)cc4)ccc3n2C)cc1 | -0.0231% (inactive) |
| CC(C)(C)OC(=O)C[C@@H]1C/C=C\C[C@@H](CC(=O)N[C@@H](CO)Cc2ccccc2)C(=O)N2CCC[C@H]2COC1=O | -0.177% (inactive) |
| COc1cc(N=Cc2c(O)[nH]c3ccccc23)cc(OC)c1OC | 58.4% (active) |
| COc1ccc(C2=Nn3c(nnc3-c3ccccc3OC)SC2)cc1OC1CCCC1 | 0.928% (inactive) |
| O=S(=O)(Nc1ncnc2sccc12)c1cccc(F)c1 | -0.694% (inactive) |
| CC(=O)C(CC(=O)N1CCCC1)C(=O)Nc1ccc(Cl)cc1 (stereo not given) | -0.972% (inactive) |
| COc1ccc2sc(-c3ccc(S(C)(=O)=O)cc3)c(-c3ccc(C(N)=O)cc3)c2c1 | 0.996% (inactive) |
| C[C@H](CO)N1C[C@H](C)[C@H](CN(C)C(=O)Nc2ccc(C(F)(F)F)cc2)Oc2c(NC(=O)c3ccncc3)cccc2C1=O | -1.64% (inactive) |
| CC1CC(=NNC(=O)C2COc3ccccc3O2)CC(C)(C)C1 (stereo not given) | -2.29% (inactive) |
| CN=c1scc(-c2cc(OC)ccc2OC)n1/N=C/c1c(C)[nH]c2ccccc12 | -0.488% (inactive) |
| COC(=O)c1ccc(CNC(=O)c2ccc(S(=O)(=O)N3CCCCCC3)cc2)cc1 | -0.472% (inactive) |
| O=C(CCc1ccc(S(=O)(=O)N2CCOCC2)cc1)OCC(=O)c1ccc(Br)cc1 | 2.88% (inactive) |
| C=CCC[C@@H](Cc1ccc(F)cc1)C(=O)O[C@H](CNC(=O)[C@H](CC=C)CC(=O)N(CCO)Cc1ccccc1)c1ccccc1 | -2.71% (inactive) |
| COc1ccc(C(=O)NC2CC2)cc1OC1CCN(Cc2cnn(C)c2)CC1 | 0.281% (inactive) |
| Cc1ccc(S(=O)(=O)N2[C@@H](c3cccc4ccccc34)C(C(=O)O)=C[C@H]2C(C)(C)C)cc1 | -1.33% (inactive) |

| SMILES | inhibition |
| --- | --- |
| O=C(Nc1cccc(S(=O)(=O)NC2=NCCC2)c1)c1ccc(F)cc1F | -1.19% (inactive) |
| CCCCCCSc1ccc(-c2nc3ccc(Cl)cn3c2NCc2ccccc2)cc1 | -0.955% (inactive) |
| N=c1c2c(-c3ccccc3)c(-c3ccccc3)n(Cc3ccccc3)c2ncn1CCCO | -0.27% (inactive) |
| C=CCC[C@H](Cc1ccc(F)cc1)C(=O)OC[C@@H](Cc1c[nH]c2ccccc12)NC(=O)[C@H](CC=C)CC(=O)N[C@H](CO)Cc1ccccc1 | -0.577% (inactive) |
| O=C1N=C(N2CCc3ccccc3C2)S/C1=C\c1ccc(O)cc1 | 11% (inactive) |
| CN(Cc1ccc(F)cc1)C(=O)CN1C(=O)c2ccccc2S1(=O)=O | -1.27% (inactive) |
| O=C(Cn1cc(C(F)(F)F)ccc1=O)Nc1ccc2c(c1)OCCO2 | -0.216% (inactive) |
| COc1cc(OC)cc(-c2cc3ccc(F)cc3cn2)c1 | 1.46% (inactive) |
| Cc1csc2nc(COC(=O)c3cccc(N(C)C)c3)cc(=O)n12 | 0.859% (inactive) |
| COCCN(CCOC)S(=O)(=O)NC[C@H]1O[C@@H](n2cnc3c(N)ncnc32)[C@H](O)[C@@H]1O | -0.284% (inactive) |
| COc1ccccc1CNC(=O)COC(=O)c1cccs1 | -1% (inactive) |
| COc1ccc(-c2sc3ccccc3c2-c2ccc(OCCN3CCOCC3)cc2)cc1 | -0.928% (inactive) |
| C[C@H](NS(=O)(=O)c1ccc(Cl)cc1)C(=O)OCC(=O)N1CCOCC1 | -1.2% (inactive) |
| COc1ccc2[nH]c(C(=O)N/N=C/c3cc(OC)c(OC)c(OC)c3)cc2c1 | 2.65% (inactive) |
| CCc1cccc(CC)c1NC(=S)Nc1ccc2cn[nH]c2c1 | 24.8% (inactive) |
| Cc1cc(NC(=O)CSc2ncc(C(F)(F)F)cc2Cl)no1 | -0.4% (inactive) |
| Cc1noc(C)c1C(=O)OC(C)C(=O)Nc1ccc2c(c1)OCO2 (stereo not given) | -2.76% (inactive) |
| COc1cc(SC)ccc1C(=O)NNC(=O)C1COc2ccccc2O1 (stereo not given) | -1.07% (inactive) |
| O=C(COC(=O)c1ccncc1)Nc1ccc2c(c1)OCO2 | 0.121% (inactive) |
| Cc1ccc(C(=O)Nc2ccc3c(c2)OCCO3)cc1S(=O)(=O)N1CCOCC1 | -0.304% (inactive) |
| O=C(COC(=O)CSc1ccccc1)Nc1ccc(F)cc1F | -1.54% (inactive) |
| CNC[C@@H]1Oc2c(NS(C)(=O)=O)cccc2C(=O)N([C@@H](C)CO)C[C@H]1C | -0.879% (inactive) |

| SMILES | inhibition |
| --- | --- |
| COc1ccc(Br)cc1CN(C)C(=O)C1CC(=O)N(C2CCCC2)C1 (stereo not given) | -1.57% (inactive) |
| O=C1N[C@@H](c2ccccc2)COC(=O)[C@H](Cc2ccc(F)cc2)C/C=C\C[C@@H]1CC(=O)N(CCO)Cc1ccccc1 | 0.44% (inactive) |
| COc1ccc(S(=O)(=O)N2CCN(CC(=O)N3CCOCC3)CC2)cc1OC | -0.603% (inactive) |
| Cc1noc(C)c1NC(=O)Nc1ccc2c(c1)C(=O)N([C@H](C)CO)C[C@H](C)[C@@H](CN(C)S(=O)(=O)c1cn(C)cn1)O2 | -0.91% (inactive) |
| COc1cc(/C=N/NC(=O)Cc2ccccc2)cc(OC)c1OC | -2.17% (inactive) |
| O=C(COC(=O)c1n[nH]c2ccccc12)Nc1ccccc1Br | -1.11% (inactive) |
| O=C(COC(=O)c1cccnc1Cl)NC12CC3CC(CC(C3)C1)C2 | -1.76% (inactive) |
| CN(CC(=O)NCCc1ccc(S(N)(=O)=O)cc1)CC(=O)Nc1ccc(F)c(F)c1F | -2.4% (inactive) |
| COc1cc(NC(=O)COC(=O)c2ccc([N+](=O)[O-])s2)cc(OC)c1OC | -0.723% (inactive) |
| O=C(CN1C(=O)NC2(CCCCCC2)C1=O)Nc1ccc([N+](=O)[O-])cc1 | -2.25% (inactive) |
| CCOc1ccc(Br)cc1S(=O)(=O)Nc1ccc(S(=O)(=O)Nc2cc(C)on2)cc1 | -0.663% (inactive) |
| COc1cc(OC)cc(C(=O)NCC(=O)OCC(=O)NC(C)CCc2ccccc2)c1 (stereo not given) | -0.78% (inactive) |
| COc1ccc(S(=O)(=O)N2CCOCC2)cc1NC(=O)CSc1nnc(NC2CC2)s1 | -0.646% (inactive) |
| CC(=O)c1c(C)[nH]c(C(=O)COC(=O)c2cccs2)c1C | -3.01% (inactive) |
| O=C1OC[C@@H]2CCCN2C(=O)[C@H](CC(=O)N(CCO)Cc2ccccc2)C/C=C\CC[C@@H]1Cc1ccc(F)cc1 | -0.762% (inactive) |
| Cc1ccc(C)c(S(=O)(=O)N2CCN(c3ncnc4sccc34)CC2)c1 | -3.05% (inactive) |
| Cc1cccc(NC(=S)Nc2ccc3cn[nH]c3c2)c1 | 11.6% (inactive) |
| C=CCC[C@@H](Cc1ccc(F)cc1)C(=O)OC[C@H](Cc1c[nH]c2ccccc12)NC(=O)[C@@H](CC=C)CC(=O)N(CCO)Cc1ccccc1 | -0.461% (inactive) |
| O=C(CN1C(=O)NC2(CCCCCCC2)C1=O)NCc1ccc(F)cc1 | 0.305% (inactive) |

Reference: PubChem BioAssay AID2661 (Broad Institute, 2010)
